Assay results: PubChem BioAssay (Tox21)
Inconclusive results are not listed. Activity calls are given as the source filed them. Calls come from the whole dose curve; as a rule, active = well fitted cell-killing curve with a large enough effect in the repeat runs; inconclusive = weak or mixed curves, or effect the other way; inactive = no such curve, though single readings can be large or run the other way.

Experiment: qHTS assay to identify small molecule agonists of the RXR signaling pathway - cell viability counter screen (AID 1159529); note: nearly all actives have a fitted effect of over 50% in size
Details: RXR-alpha-bla HEK293T viability, CellTiter-Glo, 16 h; series mostly up to 76.8 µM; activity change, negative = cytotoxicity: at the top concentration
Text: National Center for Advancing Translational Sciences [NCATS]
NIH Chemical Genomics Center [NCGC]
U.S. Environmental Protection Agency [EPA]
National Institutes of Environmental Health Sciences [NIEHS]
National Toxicology Program [NTP]
U.S. Food and Drug Administration [FDA]
The Retinoid X receptor (RXR), a nuclear hormone receptor expressed in liver, spleen, placenta, epidermis, central nervous system. These receptors are able to form homo and heterodimers with other nuclear receptors and due to this heterodimerizing ability, RXR functions as master regulators producing diverse physiological effects. Three subtypes of RXR exist; alpha, beta and gamma. Retinoid X receptor alpha (RXR-alpha) has potential roles in metabolic signaling pathways, skin alopecia, dermal cysts, cardiac development, insulin sensitization etc. Therefore screening environmental chemicals on RXR-alpha signaling can be used for the studies focused on such therapeutic applications. For quantification of RXR-alpha ligands signaling, GeneBLAzer RXR alpha-UAS-bla HEK 293T (Life Technologies, Carlsbad, CA) cells containing a beta-lactamase reporter-gene under control of Retinoid X receptor-alpha response element were used to screen Tox21 10K library. The cytotoxicity of the Tox21 compound library against the RXR-alpha HEK 293T cell line was tested in parallel by measuring cell viability using CellTiter-Glo assay (Promega Corporation, Madison, WI) in the same wells.
Tox21 Assay Protocol Summary:
RXR-alpha HEK 293T cells were dispensed at 2,000 cells/6 uL of assay medium containing 2% charcoal-stripped FBS using a Multidrop Combi (ThermoFisher Scientific, Waltham, MA) dispenser. The assay was performed in black wall/clear-bottom 1536-well plates (Greiner Bio-One North America Inc. Monroe, NC). Tetraoctyl ammonium bromide was used as a positive control in the cytotoxicity screen. After the assay plates were incubated at 37 C and 5% CO2 for 5 hr, 23 nL of compounds dissolved in DMSO, positive control or DMSO only were transferred to the assay plate by a Pintool station (Kalypsys, San Diego, CA). The assay plates were incubated at 37 C and 5% CO2 for 16 hr. One uL of LiveBLAzer B/G FRET substrate (Life Technologies) was added using a Flying Reagent Dispenser (FRD) (Aurora Discovery, San Diego, CA) and the plates were incubated at room temperature for 2 hr. Fluorescence intensity (405 nm excitation, 460/530 nm emission) was measured using an Envision plate reader (PerkinElmer, Shelton, CT). For cytotoxicity, 4 uL/well of CellTiter-Glo reagent was added into the assay plates using an FRD. After 30 min incubation at room temperature, the luminescence intensity was measured using a ViewLux plate reader (PerkinElmer).
% is set by controls: 0 for no effect and ±100 for the full control effect.

Row | SMILES | activity change, negative = cytotoxicity
1 | CCCC(C)C(O)CC (stereo not given) | -1.86% (inactive)
2 | N#Cc1ccccc1C#N | 4.1% (inactive)
3 | CC(C)OC(=O)C(C(=O)OC(C)C)=C1SC=CS1 | -9.55% [at 35.3 µM] (inactive)
4 | CN1C(CCl)Nc2cc(Cl)c(S(N)(=O)=O)cc2S1(=O)=O (stereo not given) | -1.65% [at 35.3 µM] (inactive)
5 | CCCc1ccc(O)c(OC)c1 | -13.4% (inactive)
6 | O=C1CCCc2c(O)cccc21 | 0.0023% [at 35.3 µM] (inactive)
7 | CC(=O)O[C@@H]1CC2C3CCc4cc(OC(=O)c5ccccc5)ccc4C3CCC2(C)[C@H]1OC(C)=O (stereo not given in full) | -0.676% [at 35.3 µM] (inactive)
8 | CN(C)CCC[C@@]1(c2ccc(F)cc2)OCc2cc(C#N)ccc21 | -18% [at 35.3 µM] (inactive)
9 | C=CCCCCCCCCOC(C)=O | -10.7% (inactive)
10 | CC12CCCC=C1C(=O)OC2=O (stereo not given) | 0.692% (inactive)
11 | CCOC(=O)COc1ccc2c(C)c(CCN(CC)CC)c(=O)oc2c1Cl | -20.8% [at 35.3 µM] (inactive)
12 | C[C@@H]1CCC[C@H](C)N1CCCC(O)(c1ccccc1)c1ccccn1 (stereo not given in full) | -4.33% [at 35.3 µM] (inactive)
13 | O=C1c2ccccc2C(=O)N1CO | 16.3% (inactive)
14 | Cc1ccccc1OCC(=O)O | -0.0412% (inactive)
15 | CC(=O)c1c(C)cc(C(C)(C)C)cc1C | 0.635% (inactive)
16 | N#Cc1cc(NC(=O)C(=O)O)c(Cl)c(NC(=O)C(=O)O)c1 | 1.77% [at 35.3 µM] (inactive)
17 | C=COCCCCO | 8.44% (inactive)
18 | NNC(=O)OCc1ccccc1 | -5.21% (inactive)
19 | CC(=O)OC1CCC(C(C)(C)C)CC1 (stereo not given) | -10.2% (inactive)
20 | CNC(C)=O | -1.26% (inactive)

Row | SMILES | activity change, negative = cytotoxicity
21 | CCCCCCCC(=O)N(C)C | 8.54% (inactive)
22 | CCNC(=O)C(C)OC(=O)Nc1ccccc1 (stereo not given) | -3.55% (inactive)
23 | OCCC(F)(F)C(F)(F)C(F)(F)C(F)(F)C(F)(F)C(F)(F)F | -3.62% (inactive)
24 | CO/N=C(\C(=O)O)c1csc(NC(=O)CCl)n1 | 13.8% [at 35.3 µM] (inactive)
25 | CNC(=O)c1c(I)c(NC(C)=O)c(I)c(C(=O)O)c1I | -1.24% [at 35.3 µM] (inactive)
26 | Cc1cc(O)c(Cl)cc1C | -3.46% (inactive)
27 | c1coc(Cn2cccc2)c1 | -3.36% (inactive)
28 | Cc1ccccc1C#N | 3.75% (inactive)
29 | COC(=O)N/N=C/c1c[n+]([O-])c2ccccc2[n+]1[O-] | 1.95% [at 35.3 µM] (inactive)
30 | C/C=C/C(=O)CCCC | -2.96% (inactive)
31 | O=Cc1ccc(C(=O)O)cc1 | 6.59% (inactive)
32 | COC(=O)C(c1ccccc1Cl)N1CCc2sccc2C1 (stereo not given) | 4.93% [at 35.3 µM] (inactive)
33 | O=S(=O)(O)CC(O)CCl (stereo not given) | 11.3% (inactive)
34 | C=CCCCCCCCCCCCCCC | -3.45% [at 15.8 µM] (inactive)
35 | CNCCc1ccccn1 | 1.91% [at 35.3 µM] (inactive)
36 | Cc1ccc(S(=O)(=O)NC(=O)NN2CC3CCCC3C2)cc1 (stereo not given) | 2% [at 35.3 µM] (inactive)
37 | CC(C)(C)C(=O)NCCCC(=O)O | -0.395% [at 35.3 µM] (inactive)
38 | CCOCCOCCOC(C)=O | 8.91% (inactive)
39 | N=C(N)N | 6.35% [at 35.3 µM] (inactive)
40 | O=C(O)CCCCCCCCCC(=O)O | 2.95% (inactive)
